Drawing on PubChem BioAssay AID1626 (SRMLSC, 2009), this text covers inhibition for 94 compounds.

Hit rate of the full screen: of about 220,000 compounds, about 2,000 (0.91%) were called active. About 2% were inconclusive and are not listed. No stated cut-off is given here; in the data, inconclusive means inhibition above about 80% without an active follow-up result; inactive means below that; test concentration not stated here. These entries were drawn from the full list. Entries with a potency or affinity are not part of this list.

This assay is described as follows: M. tuberculosis H37Rv growth inhibitors, H37Rv strain (AID 1626).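 Further: bacteria incubated seven days before Alamar blue readout; 0% = bacteria only wells and 100% = bacteria with antibiotic wells.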 The note with it: hits give high values, concentration not given here.
One may read the inhibition as the change of the read-out against control, counted positive when it falls. With `COc1cc(CNC2CCCCCC2)cc(OC)c1`, the inhibition was 9.94% (inactive). On to `Cc1nc(-c2ccc(Cl)cc2)sc1C(=O)NNC(=O)C(C)C`, for which the inhibition is -5% (inactive).

For `CCC1CCCCN1C(=O)COc1c(Br)cc(Br)c2cccnc12` (centres undefined), the inhibition is -13.3% (inactive). The same measure for `CCn1nc(C(=O)Nc2ccc(S(=O)(=O)Nc3ncccn3)cc2)c2ccccc2c1=O`: 1.39% (inactive). The same measure for `CCN(CC)S(=O)(=O)c1cc(NC(=O)COC(=O)CCc2nc3ccccc3s2)ccc1C`: 0.37% (inactive); for `CCOc1ccc(NC(=O)Cn2c(=O)n(CC3CCCO3)c(=O)c3ccccc32)cc1` (centres undefined): 0.09% (inactive); for `COc1cccc2cc(C(N)=O)/c(=N/NC(=O)COc3ccc(Cl)cc3)oc12`: 1.32% (inactive). The result for `CC(C)c1ccc(NC(=O)COc2nnc(-c3cccs3)c(-c3cccs3)n2)cc1` reads 3.94% (inactive); that for `O=C(CSc1ccccn1)c1ccc(F)cc1`, -5.01% (inactive); that for `O=C(CSc1ccc(-c2ccccn2)nn1)c1ccc([N+](=O)[O-])cc1`, 9.1% (inactive).

`CCC(Sc1nc2ccccc2c(=O)[nH]1)C(=O)Nc1ccc(C(C)=O)cc1` (centres undefined): the inhibition was 10.9% (inactive).

Regarding `CCOC(=O)C(NCc1ccccc1OC)(NC(C)=O)C(F)(F)F` (centres undefined), the inhibition is -3.95% (inactive). Regarding `COCCSc1nnc(NC(=O)c2ccc(OC)c([N+](=O)[O-])c2)s1`, the inhibition is -5.62% (inactive). The result for `CCOC(=O)C(C)Sc1nnc(NC(=O)c2cccc([N+](=O)[O-])c2C)s1` (centres undefined) reads 27% (inactive); that for `O=C(NCc1cccs1)c1cccc(S(=O)(=O)N2CCCCC2)c1`, -1.3% (inactive); that for `O=[N+]([O-])c1cccc(N=NN(CCO)c2cccc([N+](=O)[O-])c2)c1`, 7.57% (inactive).

In the case of `Cc1ccc(NC(=O)c2cncc(Br)c2)c([N+](=O)[O-])c1`, the inhibition was 5.6% (inactive). As for `OCCNc1nc(-c2ccccc2)nc2c1oc1ccccc12`, the inhibition was 1.56% (inactive). `O=C(Nc1ccccc1)c1nnsc1S(=O)c1ccc(Cl)cc1` (centres undefined): the inhibition was 47.2% (inactive). The same measure for `CNC(=O)c1nnsc1S(=O)c1ccc(Cl)cc1` (centres undefined): 78.9% (inactive); for `N/C(=N\S(=O)(=O)c1ccc(Cl)cc1)N1CCOCC1`: -5.14% (inactive); for `O=C(Nc1ccccc1)c1nnsc1S(=O)(=O)c1ccc(Cl)cc1`: 2.07% (inactive).

Take `CCCNC(=O)c1nnsc1Sc1ccc(Cl)cc1`: the inhibition was 18.6% (inactive). Consider `O=C(c1ccc(S(=O)(=O)c2ccc(Cl)cc2)cc1)N1CCOCC1`, for which the inhibition is -6.61% (inactive). In the case of `CCCNC(=O)NS(=O)(=O)c1ccc(Cl)cc1`, the inhibition was -12.9% (inactive). The result for `CN(C)C(=O)c1nnsc1Sc1ccc(Cl)cc1` reads -1.74% (inactive).

`CNC(=O)CCC(=O)Nc1ccc(C)cc1`: the inhibition was -1.09% (inactive). The result for `COc1ccc(C2C(C(=O)O)CCC(=O)N2c2ccc(C)cc2)cc1OC` (centres undefined) reads -2.58% (inactive); that for `C=C(C)Cn1c(SCCCO)nc2c1c(=O)[nH]c(=O)n2C`, -7.43% (inactive). Take `O=C(NC1CC1)C1=COCCO1`: the inhibition was -8.37% (inactive). As to `O=C(Nc1ccccc1N1CCOCC1)c1cc(F)cc(F)c1`, the inhibition was -4.82% (inactive). The result for `N#Cc1cc(C(=O)c2cc(Cl)ccc2O)cn(-c2ccccc2)c1=O` reads -3.03% (inactive); that for `Cc1ccc(C(=O)NNC(=O)Cn2nnc3ccccc32)cc1`, -15.4% (inactive). For `CN1CCN(C(=O)c2cnn(-c3ccccc3)c2NC(=O)c2ccccc2)CC1`, the inhibition is -6.4% (inactive).

For `O=C(N/N=C/c1cccc([N+](=O)[O-])c1)c1cccs1`, the inhibition is 4.78% (inactive).

On to `COc1ccc(C(C)=O)cc1COC(=O)c1ccc(S(=O)(=O)N(C)C)cc1`, for which the inhibition is -3.54% (inactive). Turning to `O=C(Nc1ccn(Cc2c(F)c(F)cc(F)c2F)n1)c1cccc(Cn2cc([N+](=O)[O-])cn2)c1`, the inhibition was 2.31% (inactive). Consider `CC1=C(C(=O)N2CCOCC2)C(c2c(F)cccc2F)NC(=O)N1` (centres undefined), for which the inhibition is -2.62% (inactive).

As for `CCOC(=O)C1CCCN(S(=O)(=O)c2ccc(S(N)(=O)=O)cc2)C1` (centres undefined), the inhibition was -2.7% (inactive). For the compound `O=C(c1cc(Cl)ccc1Cl)N1CCOCC1`, the inhibition was -11% (inactive). With `Cc1nnsc1-c1c(C(=O)N2CCOCC2)c(C)nn1-c1ccc(Cl)cc1`, the inhibition is 3.63% (inactive). As for `Cc1c(C(=O)Nc2cccc(S(=O)(=O)N3CCCC3)c2)oc2ccccc12`, the inhibition is 0.77% (inactive).

Take `CCC(CC)C(=O)Nc1cccc(C(=O)Nc2ccc3c(c2)OCO3)c1`: the inhibition is 0.36% (inactive). For `CC1CC(C)CN(C(=O)c2ccc3c(c2)N(Cc2ccccc2)CCS3)C1` (centres undefined), the inhibition was 8.05% (inactive). The same measure for `CC1Cc2ccccc2N1C(=O)Cn1c(=O)cc(O)c2ccccc21` (centres undefined): -9.25% (inactive); for `O=C(CSc1nc2ccccc2[nH]1)Nc1nc(-c2cccc(Br)c2)cs1`: 9.78% (inactive). Regarding `COCCCn1c(SCC(=O)Nc2ccc(C)cc2)nc2ccccc2c1=O`, the inhibition is -3.97% (inactive).

With `CN(C)CCCn1c(SCC(=O)N2c3ccccc3Sc3ccccc32)nc2ccccc2c1=O`, the inhibition was 0.3% (inactive). Take `CCCCn1c(SCC(=O)Nc2nccs2)nc2ccccc2c1=O`: the inhibition was -6.31% (inactive). As for `CC(=O)c1nnn(-c2ccc([N+](=O)[O-])cc2)c1C`, the inhibition is -0.32% (inactive). For the compound `c1ccc2c(-c3cn4ccccc4n3)c[nH]c2c1`, the inhibition was -5.8% (inactive).

On to `Cc1ccccc1N1CCN(CCCN2C(=O)CC(=C(c3ccccc3)c3ccccc3)C2=O)CC1`, for which the inhibition is 0.08% (inactive). The same measure for `O=C1CC(=C(c2ccccc2)c2ccccc2)C(=O)N1CCCN1CCN(c2cccc(Cl)c2)CC1`: 12.8% (inactive); for `O=C1CC(=C2c3ccccc3-c3ccccc32)C(=O)N1CCCCN1CCN(c2ccccc2)CC1`: 8.38% (inactive); for `O=C1CC(=C(c2ccccc2)c2ccccc2)C(=O)N1CCN1CCN(c2cccc(Cl)c2)CC1`: 5.45% (inactive). For `COc1cccc(C2C(C(=O)c3cccs3)=C(O)C(=O)N2CCN(C)C)c1OC` (centres undefined), the inhibition was -9.59% (inactive). For the compound `Cc1ccc(NP(=O)(Nc2ccc(C)cc2)Oc2ccccc2)cc1`, the inhibition is 5.95% (inactive). On to `O=C(NCc1ccccc1Cl)C1CCCN(c2nc3ccsc3c(=O)s2)C1` (centres undefined), for which the inhibition is 1.18% (inactive). On to `NC(=O)c1nsc(C(=O)N(CC(=O)NCc2ccc3c(c2)OCO3)C2CCCC2)c1N`, for which the inhibition was 0.67% (inactive). The same measure for `C=CCNC(=O)/C(C#N)=C/c1c(C)nn(-c2ccc(Cl)cc2)c1Cl`: 4.6% (inactive); for `CC(=O)NC(Cc1ccccc1)C(=O)OCC(=O)c1ccc(Br)cc1` (centres undefined): -1.27% (inactive). In the case of `COc1ccccc1NC(CC(=O)c1ccccc1)C(=O)OCC(=O)c1ccc(F)cc1` (centres undefined), the inhibition is 78.2% (inactive). Take `O=C(CC(Nc1cccc(Cl)c1Cl)C(=O)OCC(=O)c1cccs1)c1ccccc1` (centres undefined): the inhibition is -5.78% (inactive). Take `O=C(CC(Nc1ccccc1Cl)C(=O)OCC(=O)c1cccs1)c1ccccc1` (centres undefined): the inhibition is -5.28% (inactive). Take `Cc1ccc(C(=O)NCCCN2CCOCC2)cc1`: the inhibition is 3.65% (inactive).

Take `COc1ccc2c(c1)S/C(=C\C(=O)c1ccncc1)N2C`: the inhibition is 0.94% (inactive).

For the compound `COC(=O)c1ccc2c(c1)N(Cc1nc(-c3cccc(C)c3)oc1C)C(=O)C1CCCN21` (centres undefined), the inhibition was 8.29% (inactive). The result for `O=C(/C=C/c1ccc(Cl)cc1Cl)c1nc2ccccc2[nH]1` reads 0.46% (inactive); that for `Cc1ccc(/C=C/C(=O)c2nc3ccccc3[nH]2)cc1`, 0.43% (inactive). Turning to `C/C(=N/NC(=O)CNC(=O)c1cccnc1)c1ccco1`, the inhibition was 7.49% (inactive). The same measure for `COc1cccc(CNC(=O)C2CCN(S(=O)(=O)c3c(C)nn(C)c3C)CC2)c1`: -0.47% (inactive); for `O=C(c1ccc2c3c(cccc13)CC2)C1CCCN(Cc2ccncc2)C1` (centres undefined): 3.23% (inactive). Regarding `O=C(c1ccc2c3c(cccc13)CC2)C1CCCN(Cc2ncc[nH]2)C1` (centres undefined), the inhibition was -5.62% (inactive). For the compound `O=C(N/N=C1\CC2CC=CC12)c1ccc(Br)cc1` (centres undefined), the inhibition is -7.43% (inactive). The result for `Cc1ccc2cc(CN(CC3CCCO3)S(=O)(=O)c3ccc4c(c3)OCCO4)c(=O)[nH]c2c1C` (centres undefined) reads 9.1% (inactive); that for `COC(=O)c1ccccc1N=Nc1c(N)n[nH]c1N`, -10.6% (inactive). The result for `Nc1n[nH]c(N)c1N=Nc1ccc(Cl)cc1` reads 1.65% (inactive). With `Cc1ccc(-c2[nH]nc(N)c2N=Nc2cccc(Cl)c2C)cc1`, the inhibition is 0.18% (inactive). For the compound `Nc1n[nH]c(N)c1N=Nc1cccc(F)c1`, the inhibition is 0.51% (inactive). As to `CCn1cc(C2=NC(C(C)C)CO2)c2ccccc21` (centres undefined), the inhibition is 5.08% (inactive).

Consider `CCOc1ccc(OCC)c(NC(=O)Nc2ccc3c(c2)N(C)C(=O)CS3)c1`, for which the inhibition was 1.8% (inactive).

As for `O=C(O)c1cc(NC(=O)C2CCCO2)cc(NC(=O)C2CCCO2)c1` (centres undefined), the inhibition was -1.59% (inactive). Take `CC1(C)CC(=O)C(/C=N/n2c(C(F)(F)F)nc3ccccc3c2=O)=C(O)C1`: the inhibition is 13.1% (inactive). Regarding `O=C(CSc1nnc(-c2ccccc2F)n1C1CCCCC1)N1CCCC1`, the inhibition is -3.16% (inactive). The same measure for `OC(COCc1ccc(Cl)cc1)CN1CCN(c2ccccn2)CC1` (centres undefined): 6.32% (inactive). With `Cc1cc(C)c(OCC(O)CN2CCN(c3ccccn3)CC2)c(C)c1` (centres undefined), the inhibition is -4.16% (inactive). With `OC(CN1CCN(c2ccccn2)CC1)Cn1c2ccccc2c2ccccc21` (centres undefined), the inhibition was 34.8% (inactive). As to `OC(COC(c1ccccc1)c1ccccc1)CN1CCN(c2ccccn2)CC1` (centres undefined), the inhibition is 3.57% (inactive). The same measure for `CC(C)C1=C2CCCCC2NC(=O)N1` (centres undefined): -3.19% (inactive); for `O=C(CN1CCSC1=NCc1ccccc1)c1ccccc1`: 0.24% (inactive). The result for `Cc1nc(SCC(=O)c2cc3ccccc3oc2=O)c(C#N)c(C)c1C(=O)Nc1ccccc1` reads 1.89% (inactive); that for `Cc1nc(SCC(=O)OCc2ccccc2)c(C#N)c(-c2ccccc2)c1C(=O)Nc1ccccc1`, 1.59% (inactive). Regarding `Cc1ccc(C(=O)CSc2nc(-c3ccccc3)ccc2C#N)cc1`, the inhibition was 4.37% (inactive). Regarding `N#Cc1ccc(-c2ccccc2)nc1SCC(=O)c1cccc(Cl)c1`, the inhibition is 12.6% (inactive).
